# Where “and” joins values, the source holds several entries; their conditions need not be identical. Identical values can stand only once. Records with an inconclusive call do not appear. For part of these data: Potency and affinity values are given separately. Calls of active or inactive are those of the source.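 The calls were made as follows, unless noted: active = luciferase signal above three times the same-plate solvent-only control wells; inactive = the rest.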
# Legend:
# [1] = target: 6-phosphogluconate dehydrogenase, decarboxylating (Homo sapiens) (UniProt P52209); assay: inhibition of human phosphogluconate dehydrogenase – biochemical, recombinant enzyme, NADPH absorbance, primary screen (AID 1159550;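 active = at least 20% inhibition of 6-phosphogluconate dehydrogenase activity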); settings: recombinant 6PGD, NADPH absorbance 341 nm; at 10 µM; stronger effect = higher value
# Sequence of 6-phosphogluconate dehydrogenase, decarboxylating (Homo sapiens) (P52209 whole entry, looked up): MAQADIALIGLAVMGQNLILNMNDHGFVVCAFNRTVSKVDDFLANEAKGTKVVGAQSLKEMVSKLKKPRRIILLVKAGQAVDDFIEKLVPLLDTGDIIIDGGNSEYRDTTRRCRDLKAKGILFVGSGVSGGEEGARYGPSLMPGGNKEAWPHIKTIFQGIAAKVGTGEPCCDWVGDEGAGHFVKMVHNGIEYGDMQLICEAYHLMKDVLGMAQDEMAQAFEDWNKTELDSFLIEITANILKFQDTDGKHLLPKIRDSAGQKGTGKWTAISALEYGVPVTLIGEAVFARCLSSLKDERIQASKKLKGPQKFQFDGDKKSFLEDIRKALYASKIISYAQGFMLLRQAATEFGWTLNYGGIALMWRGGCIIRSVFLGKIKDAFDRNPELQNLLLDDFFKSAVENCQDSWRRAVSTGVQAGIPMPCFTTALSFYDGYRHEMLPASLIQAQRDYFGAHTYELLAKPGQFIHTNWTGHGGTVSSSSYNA
# [2] = EMT-state selective cytotoxicity in co-culture – imaging, PC-3E GFP, TEM4-18 mCherry, primary screen (AID 1345086;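 active = compounds killing one labelled cell type while sparing the other, by normalised counts and ratio limits, not self-fluorescent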;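 as to all read-outs here: cells exposed to compound for 72 h before imaging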;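 as to red/green cell ratio (normalised): normalised mesenchymal count divided by normalised epithelial count so high means epithelial killing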); settings: PC-3E GFP / TEM4-18 mCherry co-culture, imaging cell counts, at 1 µM; for red/green cell ratio (normalised): actives lie on both sides, counts scaled to control wells, 1 = unselective
# [3] = target: Mitogen-activated protein kinase 7 (Homo sapiens) (UniProt Q13164); assay: Gal4-ERK5 driven luciferase induction – cell-based, HTS, primary screen (AID 1508626); settings: HeLa Gal4-ERK5 transactivation, 18 h, at 5 µM, stronger effect = higher value;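 also: luciferase driven by Gal4-ERK5 fusion binding five Gal4 sites before minimal TATA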
# Sequence of Mitogen-activated protein kinase 7 (Homo sapiens) (Q13164 whole entry, looked up, the tested form may be a part): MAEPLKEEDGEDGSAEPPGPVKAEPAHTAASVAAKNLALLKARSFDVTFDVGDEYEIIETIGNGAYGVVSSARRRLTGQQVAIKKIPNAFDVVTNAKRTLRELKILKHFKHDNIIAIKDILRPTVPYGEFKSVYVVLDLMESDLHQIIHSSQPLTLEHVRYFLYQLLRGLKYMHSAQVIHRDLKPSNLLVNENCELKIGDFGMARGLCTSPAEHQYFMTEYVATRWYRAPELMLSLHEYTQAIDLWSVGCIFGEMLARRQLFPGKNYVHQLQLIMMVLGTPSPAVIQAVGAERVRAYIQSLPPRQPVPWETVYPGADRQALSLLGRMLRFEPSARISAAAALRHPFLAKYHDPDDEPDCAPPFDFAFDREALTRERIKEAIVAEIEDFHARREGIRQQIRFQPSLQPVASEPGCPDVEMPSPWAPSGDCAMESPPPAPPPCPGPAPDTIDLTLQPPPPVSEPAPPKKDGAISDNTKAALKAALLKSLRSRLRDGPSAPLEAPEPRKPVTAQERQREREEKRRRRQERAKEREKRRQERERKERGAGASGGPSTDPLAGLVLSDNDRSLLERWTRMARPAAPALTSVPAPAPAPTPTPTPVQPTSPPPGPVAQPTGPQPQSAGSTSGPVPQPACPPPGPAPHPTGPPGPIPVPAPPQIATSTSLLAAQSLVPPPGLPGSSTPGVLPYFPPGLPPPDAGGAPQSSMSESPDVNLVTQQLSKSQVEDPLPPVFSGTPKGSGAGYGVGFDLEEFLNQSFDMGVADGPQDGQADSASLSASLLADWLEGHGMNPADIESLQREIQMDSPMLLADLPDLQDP
# [4] = blockers of polyQ-driven CASP3 activation – cell-based (AID 1583); settings: polyglutamine-induced caspase-3 activation, cell assay; stronger effect = higher value;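 tested at 10 µM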
# [5] = yeast 75Q aggregation reduction – 75Q-TubU reporter (AID 1593); settings: Yeast 75Q polyglutamine aggregation reporter
# [6] = restoration of touch response, mutant HTT neurons – whole organism, C. elegans mechanosensory neurons, N-terminal huntingtin (AID 1599); settings: C. elegans polyQ-huntingtin mechanosensory neurons, stronger effect = higher value
# [7] = blockers of cytochrome c efflux from mitochondria – biochemical, purified mitochondria (AID 1603); settings: stronger effect = lower value;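 also: mouse liver mitochondria challenged with calcium chloride; signal normalized to the plate average as 100%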
# [8] = polyglutamine aggregate formation blockers (AID 1604); settings: polyglutamine-induced protein aggregation inhibition assay; stronger effect = higher value; tested at 2.5 µM
# [9] = glutamate transport activators, MN-1 cells, MN-1 cell line (AID 1612); settings: MN-1 motor neuron cells, stronger effect = higher value;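 also: tested at 1 µM final; 0% = mean of DMSO vehicle wells on each plate; positive means more glutamate uptake than control and negative means less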
# [10] = 75Q-TubH aggregate inhibition, S. cerevisiae, yeast (AID 1616); settings: S. cerevisiae 75Q-TubH polyglutamine aggregation suppression; stronger effect = higher value
# [11] = P. berghei load reduction in hepatocytes – cell-based, HepG2, luciferase luminescence, HepG2 viability, primary screen (AID 624349; in the data active = parasite load remaining mostly below about 12%, no sharp cut-off; inactive = mostly above about 10%;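 also: 100% = mean of DMSO negative control wells on the same plate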); settings: P. berghei liver stage in HepG2, luciferase luminescence, concentration not given here; parasite load remaining: stronger effect = lower value; viability: measured here: HepG2 viability without parasites
# [12] = target: ATP-dependent translocase ABCB1 (Homo sapiens) (UniProt P08183); assay: P-glycoprotein substrate transport blockade – cell-based (AID 377; in the data active = fluorescence slope change above about 50%); settings: MDR1-expressing cells, fluorescent substrate accumulation slope; stronger effect = higher value; concentration not given here
# Sequence of ATP-dependent translocase ABCB1 (Homo sapiens) (P08183 whole entry, looked up): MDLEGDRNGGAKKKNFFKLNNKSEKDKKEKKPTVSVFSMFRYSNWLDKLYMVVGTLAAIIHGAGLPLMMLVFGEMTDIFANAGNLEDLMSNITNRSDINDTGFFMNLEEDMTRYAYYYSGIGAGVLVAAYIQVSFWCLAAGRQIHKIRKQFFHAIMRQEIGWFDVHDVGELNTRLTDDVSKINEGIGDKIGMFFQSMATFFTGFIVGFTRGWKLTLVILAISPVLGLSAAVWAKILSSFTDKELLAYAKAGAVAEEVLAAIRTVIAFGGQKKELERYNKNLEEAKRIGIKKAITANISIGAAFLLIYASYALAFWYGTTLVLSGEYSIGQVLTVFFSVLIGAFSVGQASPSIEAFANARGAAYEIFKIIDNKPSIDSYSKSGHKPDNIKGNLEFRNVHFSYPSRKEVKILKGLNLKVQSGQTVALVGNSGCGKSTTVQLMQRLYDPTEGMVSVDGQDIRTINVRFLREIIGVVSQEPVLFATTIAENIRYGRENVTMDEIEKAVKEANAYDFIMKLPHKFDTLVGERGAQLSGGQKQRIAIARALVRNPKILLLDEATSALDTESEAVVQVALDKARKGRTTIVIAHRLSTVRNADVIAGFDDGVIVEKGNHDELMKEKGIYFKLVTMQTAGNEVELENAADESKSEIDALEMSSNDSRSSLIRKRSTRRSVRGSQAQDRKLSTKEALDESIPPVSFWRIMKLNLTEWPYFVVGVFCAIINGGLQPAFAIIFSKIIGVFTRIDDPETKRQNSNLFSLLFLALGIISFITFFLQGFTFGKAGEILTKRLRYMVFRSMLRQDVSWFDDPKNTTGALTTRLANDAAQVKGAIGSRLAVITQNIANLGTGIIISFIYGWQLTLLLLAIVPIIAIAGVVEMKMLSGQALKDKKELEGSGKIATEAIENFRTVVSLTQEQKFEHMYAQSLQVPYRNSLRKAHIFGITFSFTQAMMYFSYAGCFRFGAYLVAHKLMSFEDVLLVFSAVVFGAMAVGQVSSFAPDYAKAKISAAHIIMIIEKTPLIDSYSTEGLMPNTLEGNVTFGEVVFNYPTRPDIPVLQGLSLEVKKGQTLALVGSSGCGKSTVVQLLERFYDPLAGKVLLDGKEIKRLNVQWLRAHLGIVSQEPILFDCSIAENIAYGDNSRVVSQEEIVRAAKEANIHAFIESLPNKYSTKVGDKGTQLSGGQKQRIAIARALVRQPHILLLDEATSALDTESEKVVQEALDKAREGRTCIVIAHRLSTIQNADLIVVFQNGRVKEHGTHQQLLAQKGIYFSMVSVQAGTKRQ
# [13] = compounds altering circadian rhythm period length – cell-based, LOPAC library, luminescence reporter (AID 2774; call rule not given here;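 also: values are relative to mean of DMSO wells on each plate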); settings: circadian reporter cells, at 7 µM, actives lie on both sides
# [14] = compounds altering viability of human ES cells (AID 493140; call rule not given here;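 also: cells exposed to compounds for four days before counting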); settings: human embryonic stem cell survival screen; stronger effect = higher value
# [15] = tested on: Hepatitis C virus NS3 helicase; assay: blockers of NS3h binding to ssDNA – biochemical, fluorescence polarization, LOPAC1280 library, primary screen (AID 687035; in the data active = inhibition above about 37%); settings: Purified HCV NS3 helicase, Cy5-dT15 ssDNA binding fluorescence polarization; stronger effect = higher value; concentration not given here
# [16] = compounds altering Cy5-DNA-NS3h complex signal – biochemical, LOPAC1280, artefact control for HCV NS3 helicase inhibitor project (AID 687037; call rule not given here); settings: Cy5-DNA-NS3h complex fluorescence interference counterscreen
# [17] = tested on: Aerobactin synthetase IucA (Klebsiella pneumoniae); assay: inhibition of K. pneumoniae IucA enzyme – biochemical, Tocris library, absorbance (AID 1345561; call rule not given here;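 also: 100% = enzyme without compound and 0% = no enzyme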); settings: purified IucA enzyme assay, absorbance (OD) read-out; stronger effect = lower value;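 tested at 8 µM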
# [18] = viability loss in pontine glioma line – cell-based, SU-DIPG-XIII, MIPE4.0, CellTiter-Glo, qHTS, dose response (AID 1347061; cut-off not given, nearly all actives have AC50 up to about 37 µM;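 also: cells exposed to compound for 48 hours before readout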); settings: CellTiter-Glo ATP luminescence
# [19] = viability loss in pontine glioma line – cell-based, JHH-DIPG-1, MIPE4.0, CellTiter-Glo, qHTS, dose response (AID 1347062; cut-off not given, nearly all actives have AC50 up to about 27 µM); settings: JHH-DIPG-1 viability, CellTiter-Glo ATP luminescence
# [20] = viability loss in pontine glioma line – cell-based, SU-DIPG-IV, MIPE4.0, CellTiter-Glo, qHTS, dose response (AID 1347063; cut-off not given, nearly all actives have AC50 up to about 30 µM;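 also: compound exposure lasted 48 hours before the viability readout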); settings: CellTiter-Glo ATP luminescence
# [21] = blockers of cellular phospholipid synthesis – cell-based, LOPAC library, screen 4, primary screen (AID 1347384; call rule not given here); settings: animal cells, phospholipid biosynthesis inhibition screen; at 10 µM
# [22] = MELAS cybrid and Rieske KO viability enhancers – cell-based, MELAS cybrids, Rieske KO mouse fibroblasts, CellTiter-Glo, primary screen (AID 1508586;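 active = mean z-score across replicates of 1.96 or higher in either the MELAS or the Rieske mutant cell line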;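 also: z relative to plate mean and SD of compound and empty wells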); settings: low glucose
# [23] = target: NAD(+) hydrolase SARM1 (Homo sapiens) (UniProt Q6SZW1); assay: blocking NAD cleavage by SARM1 SAM-TIR – cell lysate, NAD-Glo luminescence (AID 1508614;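 active = compound whose remaining NAD level is above about 45 nM, limit read from the data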;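 also: higher remaining NAD means stronger inhibition of SARM1 NADase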); settings: SAM-TIR HEK293T lysate NADase, at 1 µM, stronger effect = higher value
# Sequence of NAD(+) hydrolase SARM1 (Homo sapiens) (Q6SZW1 whole entry, looked up): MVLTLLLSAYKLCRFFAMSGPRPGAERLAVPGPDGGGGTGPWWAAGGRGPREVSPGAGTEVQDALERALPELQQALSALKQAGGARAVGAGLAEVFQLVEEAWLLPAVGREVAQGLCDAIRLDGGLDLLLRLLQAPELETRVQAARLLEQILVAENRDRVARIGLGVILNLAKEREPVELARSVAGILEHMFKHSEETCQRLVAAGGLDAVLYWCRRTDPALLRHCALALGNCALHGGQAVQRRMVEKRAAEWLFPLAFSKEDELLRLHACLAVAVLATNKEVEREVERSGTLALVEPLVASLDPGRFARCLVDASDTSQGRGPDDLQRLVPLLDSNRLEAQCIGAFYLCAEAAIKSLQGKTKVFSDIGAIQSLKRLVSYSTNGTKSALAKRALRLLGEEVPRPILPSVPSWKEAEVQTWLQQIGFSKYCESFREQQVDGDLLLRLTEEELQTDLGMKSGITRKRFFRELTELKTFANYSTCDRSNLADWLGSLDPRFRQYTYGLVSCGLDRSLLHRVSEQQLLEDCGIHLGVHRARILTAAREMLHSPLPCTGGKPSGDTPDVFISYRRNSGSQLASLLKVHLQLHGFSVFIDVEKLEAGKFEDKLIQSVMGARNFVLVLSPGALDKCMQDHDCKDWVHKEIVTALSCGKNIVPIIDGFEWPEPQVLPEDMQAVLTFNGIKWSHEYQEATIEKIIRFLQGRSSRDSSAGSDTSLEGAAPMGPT
# [24] = galactose survival enhancers in mitochondrial complex I cybrids – cell-based, galactose medium, ATP luminescence, primary screen (AID 1645843;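 active = z-score of at least 1.8 in each of two replicates, scored against plate mean and spread of sample wells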;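 also: positive z means more ATP and so rescue of galactose-driven cybrid death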); settings: complex I mutant cybrid cells, 72 h, stronger effect = higher value
# [25] = rescue of PC12 cells from polyQ htt toxicity – LDH release (AID 1610); settings: PC12 mutant huntingtin toxicity, final LDH at 4 uM, stronger effect = lower value
# [26] = measured here: epithelial PC-3E GFP cell survival
# [27] = measured here: mesenchymal TEM4-18 mCherry cell survival
structure (smiles),measurement,setting,value
C=CCCCCCCCCCCCC(O)CC(O)COC(C)=O (stereo not given) (tested in a mixture with another compound),inhibition,[1],4.12% (inactive)
same,red/green cell ratio (normalised),[2],0.92 (inactive)
same,normalised cell number,[2]; [26],1
same,normalised cell number,[2]; [27],0.92
same,luciferase signal,[3],36 AU (inactive)
O=c1c(-c2cc(O)c(O)c(O)c2)coc2cc(O)c(O)c(O)c12,inhibition,[1],29.2% (active)
same,red/green cell ratio (normalised),[2],0.99 (inactive)
same,normalised cell number,[2]; [26],1.01
same,normalised cell number,[2]; [27],1
same,luciferase signal,[3],220 AU (active)
O=C(O)CCCCCCCCCCCCC1C=CCC1 (stereo not given),inhibition,[1],-14% (inactive)
same,red/green cell ratio (normalised),[2],1 (inactive)
same,normalised cell number,[2]; [26],1.02
same,normalised cell number,[2]; [27],1.02
same,luciferase signal,[3],20 AU (inactive)
S=c1[nH]c2ccccc2s1,inhibition,[1],-1.67% (inactive)
same,red/green cell ratio (normalised),[2],0.97 (inactive)
same,normalised cell number,[2]; [26],1.13
same,normalised cell number,[2]; [27],1.09
same,luciferase signal,[3],48 AU (inactive)
COc1cc2c(cc1OC)C(=O)OC2,inhibition,[1],7.46% (inactive)
same,red/green cell ratio (normalised),[2],0.97 (inactive)
same,normalised cell number,[2]; [26],0.96
same,normalised cell number,[2]; [27],0.94
same,luciferase signal,[3],160 AU (inactive)
COc1c(CC(=O)c2cc3c(cc2O)OC(C)(C)C(O)C3)ccc2c1C=CC(C)(C)O2 (stereo not given),inhibition,[1],5.33% (inactive)
same,red/green cell ratio (normalised),[2],0.66 (inactive)
same,normalised cell number,[2]; [26],1.48
same,normalised cell number,[2]; [27],0.97
same,luciferase signal,[3],40 AU (inactive)
N#Cc1ccc2c(c1)N(CCCN1CCC(O)CC1)c1ccccc1S2,inhibition,[4],-41.8%
same,score,[5],1.21
same,rescue above control,[6],2.76
same,cytochrome c release ratio,[7],0.74
same,inhibition of aggregation,[8],41.2%
same,glutamate uptake change,[9],8.34%
same,aggregation suppression score,[10],1.12
same,parasite load remaining,[11],134% (inactive)
same,viability,[11],87.2%
same,inhibition,[1],-2.33% (inactive)
same,red/green cell ratio (normalised),[2],1.05 (inactive)
same,normalised cell number,[2]; [26],0.87
same,normalised cell number,[2]; [27],0.92
same,luciferase signal,[3],96 AU (inactive)
CC(CCc1ccc(O)cc1)NCCc1ccc(O)c(O)c1 (stereo not given),fluorescence slope change,[12],19.4% (inactive)
same,period change,[13],0.025 h (inactive)
same,survival,[14],15.4 (inactive)
same,parasite load remaining,[11],118% (inactive) and 72.9% (inactive) and 42.2% (inactive)
same,viability,[11],109% and 73.6% and 115%
same,inhibition,[15],-1% (inactive)
same,fluorescence ratio (interference),[16],1 (inactive)
same,inhibition,[1],1.78% (inactive)
same,remaining activity,[17],94.6% (inactive)
same,outcome,[18],inactive
same,outcome,[19],inactive
same,outcome,[20],inactive
same,outcome,[21],inactive
same,z-score,"[22]; MELAS cybrid survival, CellTiter-Glo 48 h, stronger effect = higher value",0.557 (inactive) and -0.473 (inactive)
same,z-score,"[22]; Rieske KO mouse fibroblast survival, CellTiter-Glo 72 h",-0.00496 and 0.199
same,remaining NAD,[23],10 nM (inactive)
same,luciferase signal,[3],56 AU (inactive)
same,z-score,[24],-1.02 (inactive) and -0.96 (inactive) and -2.02 (inactive)
CC(=O)c1c(O)c(C)c(O)c2c1OC1=CC(=O)C(C(C)=O)C(=O)C12C (stereo not given),inhibition,[4],59.1%
same,score,[5],0.79
same,rescue above control,[6],1.6
same,cytochrome c release ratio,[7],0.98
same,inhibition of aggregation,[8],-17%
same,normalised LDH release,[25],1.02
same,glutamate uptake change,[9],-5.26%
same,aggregation suppression score,[10],0.354
same,inhibition,[1],-11.1% (inactive)
same,red/green cell ratio (normalised),[2],0.89 (inactive)
same,normalised cell number,[2]; [26],1.06
same,normalised cell number,[2]; [27],0.94
same,luciferase signal,[3],80 AU (inactive)

# From PubChem BioAssay
